This passage reports Potency and max response results from PubChem BioAssay (Tox21).

“And” between values parts separate entries of the source, which are not always exact repeats. Equal entries are not always repeated. Inconclusive results are not listed. A structure can be active in one record and inactive in another. The source made the active and inactive calls. The call rests on the fitted dose curve; in most records, active means well fitted curve in the direction sought with a large enough effect in the repeat runs; inconclusive means weak or mixed curves; inactive means no such curve, though single readings can be large; an effect the other way counts as inactive or inconclusive.

Assay [1] is described as follows: A CellTox Green Cytotoxicity Assay to monitor cytotoxicity in HEK293 cells - 40 hour (AID 1224871). Further: nearly all actives have a fitted effect of over 45% in size. Further: potency means the concentration at half of the fitted maximal effect. The method, boiled down: (§1)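 Read-out: fluorescence of a cell-impermeant cyanine dye staining DNA of dead cells, proportional to cytotoxicity. HEK293, 600 cells/well with reagent, compound (23 nL DMSO) added after 5 h; reads at 0, 8, 16, 24, 32, 40 h.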
The nature of assay [2]: qHTS RealTime-Glo MT Cell Viability Assay in HepG2 cells - 8 hour (AID 1224873). Further: nearly all actives have a fitted effect of over 55% in size. The method, boiled down: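 HepG2 cells mixed with RealTime-Glo MT reagents (NanoLuc plus cell-permeant prosubstrate) were seeded at 600 cells/well, incubated 5 h at 37 C/5% CO2, then pinned with compounds in DMSO; nonlytic luminescence tracked viability during 40 h treatment.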
(Quantitative high-throughput screening tests each substance at several concentrations.)

A short description of assay [3]: A CellTox Green Cytotoxicity Assay to monitor cytotoxicity in HEK293 cells - 24 hour (AID 1224875). Further: series mostly up to about 77 µM; nearly all actives have a fitted effect of over 45% in size. The method, boiled down:
as §1

Assay [4] can be described thus: qHTS RealTime-Glo MT Cell Viability Assay in HepG2 cells - 32 hour (AID 1224877). Further: nearly all actives have a fitted effect of over 55% in size. Further: potency means the concentration at half of the fitted maximal effect. The method, boiled down:
(§2)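 Cell number in HepG2 cultures estimated from NanoLuc luminescence generated by metabolic reduction of a prosubstrate by living cells. The homogeneous, nonlytic format allowed repeated reads at 0, 8, 16, 24, 32 and 40 h of compound exposure.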

A short description of assay [5]: A CellTox Green Cytotoxicity Assay to monitor cytotoxicity in HepG2 cells - 24 hour (AID 1224878). Further: nearly all actives have a fitted effect of over 45% in size. Further: potency means the concentration at half of the fitted maximal effect. The method, boiled down:
(§3)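 HepG2, 600 cells/well premixed w/ CellTox Green; 5 h settle, 37 C/5% CO2; pintool cpd add (DMSO); 37 C, 40 h; fluorescence read at 0, 8, 16, 24, 32, 40 h.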

Assay [6] in a line: A CellTox Green Cytotoxicity Assay to monitor cytotoxicity in HepG2 cells - 40 hour (AID 1224879). Further: nearly all actives have a fitted effect of over 40% in size. Further: potency means the concentration at half of the fitted maximal effect. The method, boiled down: as §3
Assay [7] is described as follows: qHTS RealTime-Glo MT Cell Viability Assay in HEK293 cells - 0 hour (AID 1224880). Further: top concentration of the series differs between compounds; nearly all actives have a fitted effect of over 45% in size. The method, boiled down:
(§4)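 Luminescence readout at each listed time point; HEK293, 600 cells/well, RealTime-Glo MT reagent added with cells; compounds pinned (23 nL in DMSO) after 5 h at 37 C; continuous culture at 37 C.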

Assay [8] is described as follows: A CellTox Green Cytotoxicity Assay to monitor cytotoxicity in HEK293 cells - 32 hour (AID 1224881). Further: nearly all actives have a fitted effect of over 40% in size. Further: potency means the concentration at half of the fitted maximal effect. The method, boiled down: as §1
A short description of assay [9]: A CellTox Green Cytotoxicity Assay to monitor cytotoxicity in HepG2 cells - 0 hour (AID 1224882). Further: nearly all actives have a fitted effect of over 35% in size. The method, boiled down:
as §3

Assay [10] is described as follows: A CellTox Green Cytotoxicity Assay to monitor cytotoxicity in HepG2 cells - 32 hour (AID 1224883). Further: nearly all actives have a fitted effect of over 50% in size. The method, boiled down: as §3
A short description of assay [11]: A CellTox Green Cytotoxicity Assay to monitor cytotoxicity in HEK293 cells - 8 hour (AID 1224884). Further: nearly all actives have a fitted effect of over 35% in size. Further: potency means the concentration at half of the fitted maximal effect. The method, boiled down: as §1
A short description of assay [12]: qHTS RealTime-Glo MT Cell Viability Assay in HepG2 cells - 16 hour (AID 1224885). Further: nearly all actives have a fitted effect of over 50% in size. Further: potency means the concentration at half of the fitted maximal effect. The method, boiled down: as §2
A short description of assay [13]: A CellTox Green Cytotoxicity Assay to monitor cytotoxicity in HEK293 cells - 16 hour (AID 1224888). Further: nearly all actives have a fitted effect of over 35% in size. The method, boiled down:
as §1

Assay [14] in a line: qHTS RealTime-Glo MT Cell Viability Assay in HepG2 cells - 0 hour (AID 1224889). Further: nearly all actives have a fitted effect of over 50% in size. The method, boiled down:
as §2

Assay [15] can be described thus: A CellTox Green Cytotoxicity Assay to monitor cytotoxicity in HepG2 cells - 8 hour (AID 1224890). Further: nearly all actives have a fitted effect of over 45% in size. Further: potency means the concentration at half of the fitted maximal effect. The method, boiled down:
as §3

Assay [16] can be described thus: qHTS RealTime-Glo MT Cell Viability Assay in HEK293 cells - 40 hour (AID 1224874). Further: nearly all actives have a fitted effect of over 50% in size. Further: potency means the concentration at half of the fitted maximal effect. The following applies: RealTime-Glo luminescence; max response: stronger effect = lower value. The method, boiled down: as §4
Assay [17] in a line: A CellTox Green Cytotoxicity Assay to monitor cytotoxicity in HepG2 cells - 16 hour (AID 1224876). Further: nearly all actives have a fitted effect of over 45% in size. Further: potency means the concentration at half of the fitted maximal effect. The method, boiled down: as §3
Assay [18] is described as follows: qHTS RealTime-Glo MT Cell Viability Assay in HEK293 cells - 24 hour (AID 1224886). Further: nearly all actives have a fitted effect of over 50% in size. Further: potency means the concentration at half of the fitted maximal effect. The method, boiled down:
(§5)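 Homogeneous bioluminescent viability format in HEK293 cells (600 cells/well). Following 5 h at 37 C/5% CO2, 23 nL compound was pintooled; the signal was measured repeatedly during 40 h incubation.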

Assay [19] can be described thus: qHTS RealTime-Glo MT Cell Viability Assay in HEK293 cells - 8 hour (AID 1224887). Further: nearly all actives have a fitted effect of over 50% in size. Further: potency means the concentration at half of the fitted maximal effect. The method, boiled down: as §4
A short description of assay [20]: qHTS RealTime-Glo MT Cell Viability Assay in HEK293 cells - 16 hour (AID 1224872). Further: nearly all actives have a fitted effect of over 50% in size. Further: potency means the concentration at half of the fitted maximal effect. The method, boiled down: as §5
On the % scale 0 is the no-effect control and ±100 the full control effect.

Consider `CC1(C)C(/C=C(\Cl)C(F)(F)F)C1C(=O)OC(C#N)c1cccc(Oc2ccccc2)c1` (configuration not stated), for which the Potency entry in [1], in [2], in assay [3], in assay [4], in assay [5] and in assay [6] was “inactive” each time. In addition, the Potency entry in assay [7], in [8], in assay [9], in assay [10], in assay [11] and in assay [12] was “inactive” in each case. For the same compound, the Potency result in assay [13], in assay [14] and in assay [15] was “inactive” each time.
Turning to `CC(C)CC(C)(c1ccc(O)cc1)c1ccc(O)cc1`, the Potency in assay [1] is 55.1 µM (active); in assay [16], 27.6 µM (active); in assay [17], 43.8 µM (active); in assay [5], 43.8 µM (active); in assay [6], 43.8 µM (active); in [8] it was 49.1 µM (active). Also, the Potency in assay [11] is 24.6 µM (active) and inactive; in assay [18], 43.8 µM (active); in [19], 43.8 µM (active) and inactive; in assay [15], “inactive and 49 µM (active)”. In addition, the Potency result in assay [4], in [7], in assay [9] and in assay [14] was “inactive” throughout.
For the compound `C=CC(=O)OCCCCOC(=O)C=C`, the Potency in assay [1] is 43.6 µM (active); in [16] it was 34.7 µM (active); in [4], 49 µM (active); in [6] it was 49 µM (active); in assay [8], 43.6 µM (active); in assay [18], 34.7 µM (active). Further, the Potency entry in assay [17], in [5], in assay [7], in [9], in [11] and in assay [19] was “inactive” each time. Also, the Potency result in assay [13], in assay [14] and in [15] was “inactive” throughout.
Take `CCCCOP(=O)(CCCC)OCCCC`: the Potency entry in assay [1], in assay [2], in assay [3], in assay [4], in [5] and in assay [6] was “inactive” each time. Besides, the Potency result in assay [7], in assay [8], in assay [10], in [11], in assay [12] and in assay [13] was “inactive” each time. For the same compound, the Potency result in assay [14] and in assay [15] was “inactive” each time.
With `COC(=O)N(C(=O)N1CO[C@@]2(C(=O)OC)Cc3cc(Cl)ccc3C2=N1)c1ccc(OC(F)(F)F)cc1`, the Potency result in [1], in assay [3], in assay [17], in [4], in assay [5] and in assay [6] was “inactive” throughout. The Potency entry in assay [7], in [8], in assay [10], in assay [13], in [14] and in assay [15] was “inactive” in each case.
Take `Clc1ccc(-c2ccccc2)cc1`: the Potency entry in [20], in [2], in assay [3], in assay [17], in assay [4] and in assay [5] was “inactive” in each case. The Potency result in assay [6], in assay [7], in assay [9], in assay [10], in assay [11] and in assay [12] was “inactive” in each case. Also, the Potency result in assay [18], in [13], in assay [14] and in assay [15] was “inactive” in each case. Besides, the max response in assay [16] is -16.9% (inactive).
Regarding `Clc1ccc(CCC(Cn2ccnc2)Sc2c(Cl)cccc2Cl)cc1` (configuration not stated), the Potency result in [1], in assay [3], in [7], in [11], in assay [13] and in [14] was “inactive” in each case. Besides, the Potency in assay [16] was 8.49 µM (active); in assay [6], 10.7 µM (active).
With `CCc1nn(C)c(C(=O)NCc2ccc(C(C)(C)C)cc2)c1Cl`, the results for the Potency in assay [20], in assay [16] and in assay [18] were 0.0871 µM (active), 0.0977 µM (active) and 0.049 µM (active), respectively. The Potency entry in [2], in assay [3], in assay [17], in [4], in assay [5] and in assay [6] was “inactive” in each case. The Potency result in assay [7], in assay [8], in assay [9], in assay [10], in assay [11] and in assay [12] was “inactive” each time. The Potency entry in assay [13], in [14] and in [15] was “inactive” in each case.
In the case of `CCCCOCN(C(=O)CCl)c1c(CC)cccc1CC`, the Potency result in [20], in assay [2], in [3], in assay [17], in assay [5] and in assay [7] was “inactive” each time. Also, the Potency result in [8], in assay [9], in [11], in assay [18], in assay [19] and in assay [13] was “inactive” each time. Moreover, the Potency entry in assay [14] and in assay [15] was “inactive” throughout. Moreover, the max response in assay [16] was -10.8% (inactive).
Take `Clc1ccc(CO/N=C(\Cn2ccnc2)c2ccc(Cl)cc2Cl)c(Cl)c1`: the Potency result in assay [1], in assay [3], in [7], in assay [8], in assay [9] and in assay [11] was “inactive” throughout. The Potency result in assay [13] and in [14] was “inactive” throughout. The Potency is 21.3 µM (active) in assay [16], 26.8 µM (active) in [6], 21.3 µM (active) in assay [12] and 21.3 µM (active) in assay [18].
As for `O=[N+]([O-])c1cc(Cl)ccc1Cl`, the Potency result in assay [20], in assay [2], in [3], in [17], in assay [4] and in assay [5] was “inactive” each time. The Potency result in assay [6], in [7], in [9], in assay [10], in [11] and in assay [12] was “inactive” in each case. Besides, the Potency result in assay [18], in assay [13], in assay [14] and in assay [15] was “inactive” throughout. For the same compound, in assay [16], the max response was -0.799% (inactive).
Turning to `ClC1=C(Cl)[C@]2(Cl)[C@H]3[C@H]([C@H]4C=C[C@H]3C4)[C@@]1(Cl)C2(Cl)Cl`, the Potency entry in assay [20], in assay [2], in [3], in [17], in [4] and in assay [5] was “inactive” each time. Moreover, the Potency result in assay [6], in assay [7], in assay [9], in assay [12], in assay [18] and in assay [19] was “inactive” throughout. In addition, the Potency entry in assay [13], in assay [14] and in assay [15] was “inactive” throughout. In addition, the max response in assay [16] is -13.1% (inactive).
As to `N#Cc1c(-c2ccc(Cl)cc2)[nH]c(C(F)(F)F)c1Br`, the Potency in assay [1] is 49 µM (active); in [16] it was 1.23 µM (active); in assay [18], 1.1 µM (active). In addition, the Potency entry in [3], in assay [17], in [7], in assay [9], in assay [11] and in assay [13] was “inactive” throughout. Further, the Potency result in assay [15] is “inactive”.
As for `CC(C)[C@H](C(=O)O[C@H](C#N)c1cccc(Oc2ccccc2)c1)c1ccc(Cl)cc1`, the Potency entry in assay [1], in assay [3], in assay [17], in [4], in assay [5] and in assay [6] was “inactive” in each case. In addition, the Potency result in [7], in [8], in assay [9], in [10], in assay [12] and in assay [13] was “inactive” in each case. The Potency result in assay [14] and in [15] was “inactive” each time.
